# Assay results as given in ChEMBL document CHEMBL5724796, “Tm Shift (DSF) assay results for EUbOPEN Chemogenomics Library” (2024).
# Non-standard residues stand in square brackets, D forms with d. Residues, ends and D or L forms follow the SMILES beside them. *: point of attachment. Benzoyl(4-tBu) = CC(C)(C)c1ccc(C(=O)*)cc1; Lys(Et2) = CCN(CC)CCCC[C@H](N)C(=O)O
# Target: Casein kinase I isoform delta (Homo sapiens) (UniProt P48730)
# Conditions: Compound concentration 20.0 uM
# Chain of Casein kinase I isoform delta (Homo sapiens) (P48730 whole entry, looked up, canonical isoform): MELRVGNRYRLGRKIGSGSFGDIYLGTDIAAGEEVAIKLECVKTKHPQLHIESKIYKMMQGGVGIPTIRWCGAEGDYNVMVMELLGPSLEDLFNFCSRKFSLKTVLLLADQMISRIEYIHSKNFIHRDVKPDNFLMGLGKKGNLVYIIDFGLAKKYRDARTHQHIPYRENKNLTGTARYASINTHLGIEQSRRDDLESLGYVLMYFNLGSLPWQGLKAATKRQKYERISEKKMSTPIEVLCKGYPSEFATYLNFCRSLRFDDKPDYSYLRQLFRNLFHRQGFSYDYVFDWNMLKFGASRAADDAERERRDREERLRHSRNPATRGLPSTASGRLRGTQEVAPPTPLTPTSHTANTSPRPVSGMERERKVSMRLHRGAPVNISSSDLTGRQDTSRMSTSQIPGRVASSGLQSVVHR
row,Structure (SMILES),ΔTm
1,O=C(CCCCCCNC(=O)c1cnc(N(c2ccccc2)c2ccccc2Cl)nc1)NO,0.15 °C
2,O=C1Nc2ccccc2C2(CCN(CC(Cc3ccccc3)Nc3nc4ccc(F)cc4s3)CC2)N1 (stereo unspecified),-0.49 °C
3,C[C@@H]1CN(Cc2ncccn2)C[C@H]1c1nc2c(cnn2C2CCOCC2)c(=O)[nH]1,-0.3 °C
4,CNCCCN1c2ccccc2CCc2ccccc21,-0.01 °C
5,O=C(NCc1ccc(Cl)cc1)C1CCN(S(=O)(=O)c2cc(Cl)cc(Cl)c2)CC1,-0.37 °C
6,COCCOCCn1nc2c(c1C)-c1c(Cl)ccc3c1c(C)c(C(=O)O)n3CCCOc1cc(cc3c(F)c(Cl)ccc13)CCc1cc(nn1C)CSC2,-0.76 °C
7,O=c1[nH][nH]c(=O)c2cc(OCc3ccccc3F)ccc12,-6.69 °C
8,CCN(CC)CCCC[C@H](NC(=O)[C@H](CC(C)C)NC(=O)[C@H](C)NC(=O)[C@H](Cc1ccccc1)NC(=O)c1ccc(C(C)(C)C)cc1)C(=O)N[C@@H](CO)C(=O)OC ({Benzoyl(4-tBu)}-FAL[Lys(Et2)]S-OMe),0.5 °C
9,Cc1cc(-c2ccccc2)cc(C(=O)NNS(=O)(=O)c2ccccc2)c1F,0.42 °C
10,COc1ccc([C@@H]2CNC(=O)C2)cc1OC1CCCC1,-0.19 °C
11,CC(C)[C@@H]1NC(=O)[C@H](Cc2ccc(O)cc2)NC(=O)[C@@H](CC(=O)O)NC(=O)S[C@@H](C(=O)O)NC(=O)[C@H]([C@H](C)O)NC(=O)[C@H](Cc2ccc(O)cc2)NC(=O)[C@H](Cc2c[nH]c3ccccc23)NC(=O)[C@H](CCCNC(=N)N)NC(=O)[C@H](Cc2c[nH]c3ccccc23)NC(=O)[C@H](C)NC(=O)[C@H](CO)NC(=O)[C@H](CCCNC(=N)N)NC(=O)[C@H]([C@H](C)O)NC(=O)[C@H](CC(N)=O)NC(=O)[C@H](Cc2ccc(O)cc2)NC1=O,-0.3 °C
12,COc1cc(Nc2ncc(F)c(Nc3ccc4c(n3)N(COP(=O)(O)O)C(=O)C(C)(C)O4)n2)cc(OC)c1OC,0.24 °C
13,COC(=O)[C@H]1[C@H]2C[C@@H]3c4[nH]c5cc(OC)ccc5c4CCN3C[C@H]2C[C@@H](OC(=O)c2cc(OC)c(OC)c(OC)c2)[C@@H]1OC,-0.26 °C
14,O=C(CCCCCCNC(=O)c1cnc(N(c2ccccc2)c2ccccc2)nc1)NO,0.12 °C
15,CCC[C@@H]1CNCc2c1[nH]c(=O)c(C#N)c2N1CCC2(CC1)CC2,0.29 °C
16,Cc1ccc(F)c2cc(C(=O)N[C@@H]3CCC[C@H](N4CC[C@H](N(C)S(C)(=O)=O)C4)C3)[nH]c12,0.73 °C

row,Structure (SMILES),ΔTm
1,NC(=O)c1cc(F)cc2c1C(=O)N(C1CCN(C3CCC(F)(F)CC3)CC1)C2,0.25 °C
2,CCCC[C@]1(CC)CS(=O)(=O)c2cc(CNC(CC(=O)O)CC(=O)O)c(OC)cc2[C@@H](c2ccccc2)N1,-0.45 °C
3,C[C@@H](Oc1ccc(S(C)(=O)=O)cc1C(=O)N1C[C@@H]2C[C@]2(c2cc(C(F)(F)F)on2)C1)C(F)(F)F,-0.17 °C
4,CCN(CC)C(=O)/C(C#N)=C/c1cc(O)c(O)c([N+](=O)[O-])c1,-0.1 °C
5,Cc1cc(C)c(CNC(=O)c2cc(Cl)c3c(c2C)O[C@@](C)([C@H]2CC[C@H](N(C)C)CC2)O3)c(=O)[nH]1,0.43 °C
6,O=C(CCCCCCC(=O)Nc1ccc([C@H]2O[C@@H](CSc3nc(-c4ccccc4)c(-c4ccccc4)o3)C[C@@H](c3ccc(CO)cc3)O2)cc1)NO,0 °C
7,Cc1ncc(Cl)cc1NCc1ccc(C(=O)N[C@@H](CC2CCCC2)C(=O)NC2CC2)s1,-0.05 °C
8,COc1ccc(CC[C@H]2CCC[C@@H](CCc3ccc(OC)cc3)N2C[C@@H](O)CO)cc1,-0.1 °C
9,C=C(C)[C@@H](CC=C(C)C)C[C@@]12C[C@@H](CC=C(C)C)C(C)(C)[C@@](CC=C(C)C)(C(=O)C(C(=O)c3ccc(O)c(O)c3)=C1O)C2=O,0.51 °C
10,CNC(=O)c1cc(Nc2ccnc(Nc3ccc(CCNC(=O)OC(C)(C)C)cc3)n2)n[nH]1,0.55 °C
11,O=C(c1cc(Cc2n[nH]c(=O)c3ccccc23)ccc1F)N1CC(CNC2CC2)C1,-0.14 °C
12,CCCCOc1c(OC)cc(C(=O)NCC2(N(C)C)CCOCC2)cc1OC,-0.36 °C
13,Cn1c(=O)cc(N2CCC[C@@H](N)C2)n(Cc2cc(F)ccc2C#N)c1=O,-0.06 °C
14,CCOCC1(COCC)CCC(c2n[nH]cc2CN(C)CCNC)CC1,0.56 °C
15,CCCNC(=O)[C@H]1O[C@@H]1C(=O)N[C@H](C(=O)N1CCC[C@H]1C(=O)O)[C@@H](C)CC,-0.02 °C
